Drawing on PMC10812921, “Transcriptional Coactivator BOB1 (OBF1, OCA-B) Modulates the Specificity of DNA Recognition by the POU-Domain Factors OCT1 and OCT2 in a Monomeric Configuration”, this text covers binding signal for 30 sequences.

For one test, the target named is POU1 (OCT1 POU domain) (human, UniProt P14859 260-458). The test can be described thus: EMSA-SELEX-seq; no BOB1; 20 mM Tris-HCl pH 7.6, 140 mM NaCl, 10% glycerol, 0.5 mM EDTA, 0.05% Triton X-100, 0.1 mg/mL BSA, 0.1 mg/mL poly(dI-dC), 5 mM DTT, room temperature, 20 min; high values mean tight binding. To be noted: protein: recombinant; dsDNA, one strand shown. Summed up:
(§1)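 Binding preference is the percentage of sequenced 8-mers matching a motif pattern. Tagged POU-domain proteins expressed in E. coli BL21 were purified under denaturing conditions and renatured. For binding, 30 ng protein met 300 ng of a PCR-amplified double-stranded random 35-nt library, with or without 28 ng coactivator protein, in 20 μL Tris–HCl pH 7.6 binding buffer for 20 min at RT. Complex bands were cut from native 6% PAGE, eluted and PCR-amplified over four rounds, then Illumina-sequenced.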

The target of a further test is T1, POU2 (OCT2 POU domain) (human, UniProt P09086 175-386).
T1 sequence: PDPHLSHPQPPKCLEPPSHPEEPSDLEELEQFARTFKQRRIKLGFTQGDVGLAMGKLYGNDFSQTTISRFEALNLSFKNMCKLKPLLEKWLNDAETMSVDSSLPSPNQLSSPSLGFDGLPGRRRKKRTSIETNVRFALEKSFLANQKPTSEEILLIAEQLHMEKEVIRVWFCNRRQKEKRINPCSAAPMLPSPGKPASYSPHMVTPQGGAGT
Described as above. To be noted: protein: recombinant; dsDNA, one strand shown. In short, it runs like this: as §1

The target of test [1] is POU1 (OCT1 POU domain);BOB1 (OBF1, OCA-B) (human;human, UniProt P14859;Q16633 260-458;1-256, |). The test can be described thus: EMSA-SELEX-seq; with BOB1 (ternary complex band); 20 mM Tris-HCl pH 7.6, 140 mM NaCl, 10% glycerol, 0.5 mM EDTA, 0.05% Triton X-100, 0.1 mg/mL BSA, 0.1 mg/mL poly(dI-dC), 5 mM DTT, room temperature, 20 min; high values mean tight binding. To be noted: protein: recombinant;recombinant; copies: 1;1; dsDNA, one strand shown. In short, it runs like this: as §1

The target of test [2] is T2, POU2 (OCT2 POU domain);BOB1 (OBF1, OCA-B) (human;human, UniProt P09086;Q16633 175-386;1-256, |).
T2 sequence 1: T1 sequence
T2 sequence 2: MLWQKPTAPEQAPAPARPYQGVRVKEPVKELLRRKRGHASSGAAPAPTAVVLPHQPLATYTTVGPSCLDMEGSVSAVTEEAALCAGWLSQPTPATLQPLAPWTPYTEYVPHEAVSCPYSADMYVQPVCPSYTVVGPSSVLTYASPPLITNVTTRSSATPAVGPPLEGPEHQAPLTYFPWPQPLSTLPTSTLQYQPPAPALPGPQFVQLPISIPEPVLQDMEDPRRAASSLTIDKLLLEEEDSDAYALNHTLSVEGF
The test is described as above. The conditions noted are these: protein: recombinant;recombinant; copies: 1;1; dsDNA, one strand shown. In short, it runs like this: as §1

Sequence of POU1 (OCT1 POU domain) (P14859 260-458): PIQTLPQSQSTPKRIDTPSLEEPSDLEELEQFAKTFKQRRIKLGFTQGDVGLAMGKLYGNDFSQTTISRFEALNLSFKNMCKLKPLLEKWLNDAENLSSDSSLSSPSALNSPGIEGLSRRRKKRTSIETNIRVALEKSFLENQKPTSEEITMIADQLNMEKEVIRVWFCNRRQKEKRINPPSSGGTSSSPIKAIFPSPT

In the case of ATGCAAAG, the binding signal in the test with POU1 (OCT1 POU domain) was 1.06 % of ANNNNAAN 8-mers; in the test with POU2 (OCT2 POU domain), 0.831 % of ANNNNAAN 8-mers; in test [1], 2.22 % of ANNNNAAN 8-mers; in test [2], 2.27 % of ANNNNAAN 8-mers.
For ATAGAAAG the same measures were 0.0461 % of ANNNNAAN 8-mers, 0.0598 % of ANNNNAAN 8-mers, 0.0546 % of ANNNNAAN 8-mers and 0.0487 % of ANNNNAAN 8-mers.
For AACTCAAT, in that order: 0.0378 % of ANNNNAAN 8-mers, 0.0437 % of ANNNNAAN 8-mers, 0.0289 % of ANNNNAAN 8-mers and 0.0314 % of ANNNNAAN 8-mers.
As for AAAGAAAT, the binding signal with POU1 (OCT1 POU domain) is 0.145 % of ANNNNAAN 8-mers; with POU2 (OCT2 POU domain), 0.112 % of ANNNNAAN 8-mers; in test [1] it was 0.16 % of ANNNNAAN 8-mers; in test [2] it was 0.0958 % of ANNNNAAN 8-mers.
AACTGAAC: the binding signal with POU1 (OCT1 POU domain) is 0.0179 % of ANNNNAAN 8-mers; in the test with POU2 (OCT2 POU domain), 0.019 % of ANNNNAAN 8-mers; in test [1] it was 0.0168 % of ANNNNAAN 8-mers; in test [2], 0.0182 % of ANNNNAAN 8-mers.
For AGCCTAAA, in that order: 0.0271 % of ANNNNAAN 8-mers, 0.0316 % of ANNNNAAN 8-mers, 0.0191 % of ANNNNAAN 8-mers and 0.0206 % of ANNNNAAN 8-mers.
For ATCTGAAA the same measures were 0.0374 % of ANNNNAAN 8-mers, 0.046 % of ANNNNAAN 8-mers, 0.0472 % of ANNNNAAN 8-mers and 0.0545 % of ANNNNAAN 8-mers.
For AGTTAAAA the same measures were 0.0778 % of ANNNNAAN 8-mers, 0.0915 % of ANNNNAAN 8-mers, 0.0831 % of ANNNNAAN 8-mers and 0.0537 % of ANNNNAAN 8-mers.
As for ACTGTAAC, the binding signal was 0.0175 % of ANNNNAAN 8-mers with POU1 (OCT1 POU domain), 0.0224 % of ANNNNAAN 8-mers with POU2 (OCT2 POU domain), 0.0203 % of ANNNNAAN 8-mers in test [1] and 0.0165 % of ANNNNAAN 8-mers in test [2].
Regarding ACATCAAG, the binding signal is 0.024 % of ANNNNAAN 8-mers in the test with POU1 (OCT1 POU domain), 0.0351 % of ANNNNAAN 8-mers in the test with POU2 (OCT2 POU domain), 0.0265 % of ANNNNAAN 8-mers in test [1] and 0.033 % of ANNNNAAN 8-mers in test [2].
For ATTGGAAT the same measures were 0.141 % of ANNNNAAN 8-mers, 0.18 % of ANNNNAAN 8-mers, 0.0968 % of ANNNNAAN 8-mers and 0.0966 % of ANNNNAAN 8-mers.
For the sequence AGCACAAT, the binding signal with POU1 (OCT1 POU domain) was 0.0233 % of ANNNNAAN 8-mers; in the test with POU2 (OCT2 POU domain) it was 0.0311 % of ANNNNAAN 8-mers; in test [1] it was 0.0258 % of ANNNNAAN 8-mers; in test [2] it was 0.0264 % of ANNNNAAN 8-mers.
For ATTATAAG, in that order: 0.121 % of ANNNNAAN 8-mers, 0.163 % of ANNNNAAN 8-mers, 0.0843 % of ANNNNAAN 8-mers and 0.0966 % of ANNNNAAN 8-mers.
For AAGCTAAC the same measures were 0.0137 % of ANNNNAAN 8-mers, 0.0178 % of ANNNNAAN 8-mers, 0.0191 % of ANNNNAAN 8-mers and 0.0215 % of ANNNNAAN 8-mers.
For AAGATAAG, in that order: 0.045 % of ANNNNAAN 8-mers, 0.0593 % of ANNNNAAN 8-mers, 0.046 % of ANNNNAAN 8-mers and 0.0429 % of ANNNNAAN 8-mers.
As to AATTTAAC, the binding signal is 0.17 % of ANNNNAAN 8-mers in the test with POU1 (OCT1 POU domain), 0.147 % of ANNNNAAN 8-mers in the test with POU2 (OCT2 POU domain), 0.117 % of ANNNNAAN 8-mers in test [1] and 0.0982 % of ANNNNAAN 8-mers in test [2].
For ATGTAAAG, in that order: 0.489 % of ANNNNAAN 8-mers, 0.393 % of ANNNNAAN 8-mers, 0.489 % of ANNNNAAN 8-mers and 0.477 % of ANNNNAAN 8-mers.
For ACCAGAAG, in that order: 0.0137 % of ANNNNAAN 8-mers, 0.0167 % of ANNNNAAN 8-mers, 0.018 % of ANNNNAAN 8-mers and 0.0215 % of ANNNNAAN 8-mers.
For ATCTTAAG, in that order: 0.0461 % of ANNNNAAN 8-mers, 0.0541 % of ANNNNAAN 8-mers, 0.0503 % of ANNNNAAN 8-mers and 0.0438 % of ANNNNAAN 8-mers.
With AATTCAAG, the binding signal with POU1 (OCT1 POU domain) is 0.101 % of ANNNNAAN 8-mers; with POU2 (OCT2 POU domain), 0.0886 % of ANNNNAAN 8-mers; in test [1] it was 0.0714 % of ANNNNAAN 8-mers; in test [2], 0.0817 % of ANNNNAAN 8-mers.
For AGAGCAAA the same measures were 0.0374 % of ANNNNAAN 8-mers, 0.0293 % of ANNNNAAN 8-mers, 0.0433 % of ANNNNAAN 8-mers and 0.0413 % of ANNNNAAN 8-mers.
For ATTTGAAT, in that order: 1.84 % of ANNNNAAN 8-mers, 1.5 % of ANNNNAAN 8-mers, 1.92 % of ANNNNAAN 8-mers and 2.32 % of ANNNNAAN 8-mers.
For AGTTTAAT the same measures were 0.129 % of ANNNNAAN 8-mers, 0.156 % of ANNNNAAN 8-mers, 0.0882 % of ANNNNAAN 8-mers and 0.111 % of ANNNNAAN 8-mers.
AGCATAAA: the binding signal with POU1 (OCT1 POU domain) is 0.204 % of ANNNNAAN 8-mers; with POU2 (OCT2 POU domain) it was 0.213 % of ANNNNAAN 8-mers; in test [1], 0.0566 % of ANNNNAAN 8-mers; in test [2] it was 0.0867 % of ANNNNAAN 8-mers.
Consider ACGCAAAT, for which the binding signal was 0.564 % of ANNNNAAN 8-mers with POU1 (OCT1 POU domain), 0.409 % of ANNNNAAN 8-mers with POU2 (OCT2 POU domain), 1.27 % of ANNNNAAN 8-mers in test [1] and 1.38 % of ANNNNAAN 8-mers in test [2].
For AAATTAAC, in that order: 0.334 % of ANNNNAAN 8-mers, 0.33 % of ANNNNAAN 8-mers, 0.188 % of ANNNNAAN 8-mers and 0.196 % of ANNNNAAN 8-mers.
For ACCCCAAA, in that order: 0.0198 % of ANNNNAAN 8-mers, 0.0104 % of ANNNNAAN 8-mers, 0.0109 % of ANNNNAAN 8-mers and 0.0124 % of ANNNNAAN 8-mers.
For AGACTAAG, in that order: 0.0278 % of ANNNNAAN 8-mers, 0.0328 % of ANNNNAAN 8-mers, 0.03 % of ANNNNAAN 8-mers and 0.0314 % of ANNNNAAN 8-mers.
Take AATCAAAT: the binding signal in the test with POU1 (OCT1 POU domain) is 0.295 % of ANNNNAAN 8-mers; with POU2 (OCT2 POU domain) it was 0.212 % of ANNNNAAN 8-mers; in test [1], 0.419 % of ANNNNAAN 8-mers; in test [2], 0.301 % of ANNNNAAN 8-mers.
For ACGGTAAG, the binding signal was 0.0351 % of ANNNNAAN 8-mers in the test with POU1 (OCT1 POU domain), 0.0311 % of ANNNNAAN 8-mers with POU2 (OCT2 POU domain), 0.0359 % of ANNNNAAN 8-mers in test [1] and 0.0413 % of ANNNNAAN 8-mers in test [2].
